Inconclusive results are not listed. Active and inactive are the calls of the source. Calls come from the whole dose curve; as a rule, active = well fitted cell-killing curve with a large enough effect; inconclusive = small, poorly fitted or top-dose-only effect, or effect the other way; inactive = no such curve, though single readings can be large or run the other way. Positions of bridges follow the written chain, without caps; N, C: chain ends. Non-standard residues stand in square brackets, D forms with d. Residues, ends and D or L forms follow the SMILES beside them. ξ: configuration not given here. *: point of attachment. Octanoyl(6-Me) = CCC(C)CCCCC(=O)*; ξThr(3R) = C[C@@H](O)C(N)C(=O)O; dDab = NCC[C@@H](N)C(=O)O; Dab = NCC[C@H](N)C(=O)O; Nva = CCC[C@H](N)C(=O)O; Cbz = O=C(OCc1ccccc1)*
Potency is the fitted concentration of half-maximal effect.

This assay can be described thus: Quantitative High-Throughput drug screen in 47 multiple myeloma cell lines against the NCATS MIPE library collection: KMS34_JCRB cell viability assay (AID 1918985). Note: nearly all actives have a fitted effect of over 40% in size. Particulars: KMS34 myeloma viability, CellTiter-Glo ATP luminescence, 48 h; series mostly up to 45.8 µM; viability, percent of control: at the top concentration. From the text: PI: Beverly A. Mock Ph.D.
Laboratory of Cancer Biology and Genetics,
Center for Cancer Research, National Cancer Institute,
National Institute of Health, Bethesda, Maryland
Drug resistance and disease progression are common in multiple myeloma (MM) patients, underscoring the need for new therapeutic combinations. […] We hypothesized that effective combinations would reduce MYC expression and enhance p16 activity. […] These preclinical data identify potentially useful drug combinations for evaluation in drug-resistant MM and reveal potential mechanisms of combined drug sensitivity.
Described herein is the primary MIPE qHTS used to cherrypick compounds. Validated compounds were then further tested for potential synergistic activiy.
[1] Peat TJ, Gaikwad SM, Dubois W, Gyabaah-Kessie N, Zhang S, Gorjifard S, Phyo Z, Andres M, Hughitt VK, Simpson RM, Miller MA, Girvin AT, Taylor A, Williams D, D'Antonio N, Zhang Y, Rajagopalan A, Flietner E, Wilson K, Zhang X, Shinn P, Klumpp-Thomas C, McKnight C, Itkin Z, Chen L, Kazandijian D, Zhang J, Michalowski AM, Simmons JK, Keats J, Thomas CJ, Mock BA. Drug combinations identified by high-throughput screening promote cell cycle transition and upregulate Smad pathways in myeloma. Cancer Lett. 2023 Aug 1;568:216284. doi: 10.1016/j.canlet.2023.216284. Epub 2023 Jun 24. PMID: 37356470; PMCID: PMC10408729.
SEQUENCE No. (e.g., 1, 2, 3, etc.); […] (e.g., Cells, Incubation, Reagent, etc.); VALUE and DESCRIPTION.
1; Cells; 5 uL; white, solid bottom 1536-well Greiner assay plate.
2; Compounds; 23 nL; Kalypsis pin tool (Wako USA) equipped with a 1536-well pin head to transfer to the assay plates.
3; Incubation; 48 hours; 37C incubation.
4; Reagent;5uL; CellTiter Glo (Promega).
5; Detector; 425V; Luminescence; Viewlux PerkinElmer.
NOTES (numbers refer to Sequence numbers above)
1. The cell-based screening methods employed in this study were like those previously published. Briefly, the corresponding myeloma cell lines were screened in 1,536-well plates with 500 cells, 5-uL per well for inhibition of cell viability (assessed by measuring ATP levels with CellTiterGlo).
2. NCATS MIPE 4.0 library of approved and investigational drugs were added using the Kalypsis pin tool. Wells treated with DMSO only for 100% viability and media only for 0% viability were used as controls.
3. The assay plates were covered and incubated for 48 hours in a 37C, 5% CO2 incubator with controlled humidity.
4. After 48 hours, CellTilter-GloTM luminescent substrate mix (Promega) reagent was added to the assay plate and plates we incubated for 5 min at room temperature.
5. Signal was measured as median relative luminescence units on a ViewLux (PerkinElmer) multiplate reader.
[1] Heske CM, Davis MI, Baumgart JT, Wilson K, Gormally MV, Chen L, Zhang X, Ceribelli M, Duveau DY, Guha R, Ferrer M, Arnaldez FI, Ji J, Tran HL, Zhang Y, Mendoza A, Helman LJ, Thomas CJ. Matrix Screen Identifies Synergistic Combination of PARP Inhibitors and Nicotinamide Phosphoribosyltransferase (NAMPT) Inhibitors in Ewing Sarcoma. Clin Cancer Res. 2017 Dec 1;23(23):7301-7311. doi: 10.1158/1078-0432.CCR-17-1121. Epub 2017 Sep 12. PMID: 28899971; PMCID: PMC6636827.
On the technique in general: In ATP-based viability assays light output follows the ATP content of the culture.
On to `CC(C)c1cnn2c(NCc3ccccc3)cc(NCCCCCCN)nc12`, for which the Potency was 18.7 µM (active). Turning to `COC1=C2C[C@@H](C)C[C@H](OC)[C@@H](O)[C@@H](C)C=C(C)[C@H](OC(N)=O)[C@@H](OC)C=CC=C(C)C(=O)NC(=CC1=O)C2=O`, the Potency is 0.166 µM (active). On to `COc1ccc(Nc2cc(-c3cnc(N)nc3)nc(N3CCOCC3)n2)cn1`, for which the Potency was 2.96 µM (active). Still for that read-out and setting: with `C=CC[C@@H]1C=C(C)C[C@H](C)C[C@H](OC)[C@H]2O[C@@](O)(C(=O)C(=O)N3CCCC[C@H]3C(=O)O[C@H](C(C)=C[C@@H]3CC[C@H](O)[C@H](OC)C3)[C@@H](C)[C@@H](O)CC1=O)[C@@H](C)C[C@@H]2OC` the figure was 1.48 µM (active). For `CCn1c(=O)c2c(nc(C=Cc3ccc(OC)c(OC)c3)n2C)n(CC)c1=O`, the “viability, percent of control” value was 90.2% (inactive). The same measure, in the same setting: with `CCC(C)CCCCC(=O)N[C@@H](CCN)C(=O)NC(C(=O)N[C@H](CCN)C(=O)N[C@@H]1CCNC(=O)C([C@@H](C)O)NC(=O)[C@@H](CCN)NC(=O)[C@@H](CCN)NC(=O)[C@@H](CC(C)C)NC(=O)[C@H](Cc2ccccc2)NC(=O)[C@H](CCN)NC1=O)[C@@H](C)O` (stereo partly drawn) ({Octanoyl(6-Me)}-[Dab][ξThr(3R)][dDab][dDab][Dab]F[dL][dDab][dDab][ξThr(3R)]; lactam 4-C) the figure was 116% (inactive). With `CN(C)CCN1C(=O)c2cccc3cc(N)cc(c23)C1=O`, the Potency was 23.5 µM (active). For the compound `NC1=N[C@H]2[C@H](CS[C@H]2CCCCC(=O)O)N1`, the “viability, percent of control” value was 104% [at 23.2 µM] (inactive). On to `C[N+](C)([O-])CCNc1ccc(NCC[N+](C)(C)[O-])c2c1C(=O)c1c(O)ccc(O)c1C2=O`, for which the “viability, percent of control” value is 77.9% (inactive). With `CCCNC(=O)[C@H]1O[C@H]1C(=O)N[C@H](C(=O)N1CCC[C@@H]1C(=O)OC)C(C)CC` (stereo not given in full), the Potency is 4.18 µM (active). For the compound `CC(C)(O)[C@H]1CC[C@@](C)([C@H]2[C@@H](O)C[C@@]3(C)[C@@H]4C[C@H](O[C@@H]5O[C@H](CO)[C@@H](O)[C@H](O)[C@@H]5O)[C@H]5C(C)(C)[C@@H](O[C@@H]6OC[C@@H](O)[C@H](O)[C@@H]6O)CC[C@@]56C[C@@]46CC[C@]23C)O1`, the “viability, percent of control” value was 109% (inactive). The same measure, in the same setting: with `CCC[C@H]1C[C@H](C(=O)N[C@@H]([C@@H]2O[C@@H](SC)[C@@H](O)[C@@H](O)[C@@H]2O)[C@H](C)Cl)N(C)C1` the figure was 110% (inactive); with `COC(=O)[C@@H]1CC2=CC(=O)CC[C@]2(C)[C@@]23O[C@@H]2C[C@@]2(C)[C@H](CC[C@@]24CCC(=O)O4)[C@@H]13`, 114% (inactive).

With `CC[C@H](CC[C@@H](C)[C@H]1CC[C@H]2[C@@H]3CC=C4C[C@@H](O)CC[C@]4(C)[C@@H]3CC[C@]12C)C(C)C`, the “viability, percent of control” value was 98.1% (inactive). In the case of `CS[C@H]1SC[C@@H]2C(=O)N(C)[C@H](C(C)C)C(=O)OC[C@H](NC(=O)c3cnc4ccccc4n3)C(=O)N[C@H](C)C(=O)N(C)[C@@H]1C(=O)N(C)[C@H](C(C)C)C(=O)OC[C@H](NC(=O)c1cnc3ccccc3n1)C(=O)N[C@H](C)C(=O)N2C`, the Potency was 0.0047 µM (active).

`C[C@@H](Oc1ccc2[nH]nc(C=Cc3cnn(CCO)c3)c2c1)c1c(Cl)cncc1Cl`: the Potency was 0.209 µM (active). Same read-out and setting: the figure for `COc1cc(N2CCC(C(N)=O)CC2)ccc1Nc1nc(N)c(Cl)c(Nc2ccccc2S(=O)(=O)C(C)C)n1` is 2.96 µM (active); for `FC(F)c1nc2ccccc2n1-c1nc(N2CCOCC2)nc(N2CCOCC2)n1` it is 1.32 µM (active); for `COc1ccc(C=Cc2cc(OC)c(OC)c(OC)c2)cc1NC(=O)[C@H](N)CO` it is 0.0042 µM (active).

As to `O=C(O)CCCCC(CCSCc1ccccc1)SCc1ccccc1` (stereo not given), the “viability, percent of control” value is 111% (inactive).

For `OC[C@H]1OC(O)C[C@@H](O)[C@H]1O` (stereo not given in full), the “viability, percent of control” value was 103% (inactive). Take `COc1ccc(C[C@@H](C)[C@@H](C)Cc2ccc(OC)c(OC)c2)cc1OC`: the Potency was 0.132 µM (active). On the same count and under the same terms, with `CC(C)C[C@H](NC(=O)[C@@H](NC(=O)c1cccc(-c2ccccc2)n1)[C@@H](C)O)B(O)O` the figure was 0.0209 µM (active). Turning to `CCOC(=O)C=C[C@H](C[C@@H]1CCNC1=O)NC(=O)[C@@H](CC(=O)[C@@H](NC(=O)c1cc(C)on1)C(C)C)Cc1ccc(F)cc1`, the “viability, percent of control” value was 112% (inactive).

For `Cn1cc(C2=C(c3c4n(c5ccccc35)CCC(CN)C4)C(=O)NC2=O)c2ccccc21` (stereo not given), the Potency was 11.8 µM (active). On the same count and under the same terms, with `Oc1ccc(-c2ccc(-c3cc(Nc4cccc(CNC5CC5)c4)n[nH]3)cc2)c(O)c1` the figure was 4.18 µM (active); with `CCCCCCCCc1ccc(CCC(N)(CO)CO)cc1`, 14.8 µM (active).

On to `O=C1NC(=O)C(=Cc2ccc3nccc(-c4ccncc4)c3c2)S1`, for which the Potency was 0.296 µM (active). On the same count and under the same terms, the figure for `CCC[C@@H](C=O)NC(=O)[C@H](CC(C)C)NC(=O)[C@H](CC(C)C)NC(=O)OCc1ccccc1` (Cbz-Leu-Leu-[Nva]-aldehyde) is 0.743 µM (active).

Turning to `C[C@H](CCC(=O)O)[C@H]1CCC2C3C[C@H](O)[C@@H]4C[C@H](O)CC[C@]4(C)C3CC[C@@]21C` (stereo not given in full), the “viability, percent of control” value is 106% (inactive).

On to `COc1cccc2c1C(=O)c1c(O)c3c(c(O)c1C2=O)C[C@@](O)(C(=O)CO)C[C@@H]3O[C@H]1C[C@H](N)[C@H](OC2CCCCO2)[C@H](C)O1` (stereo not given in full), for which the Potency was 2.64 µM (active). Consider `COc1cc(C=CC(=O)CC(=O)C=Cc2ccc(O)c(OC)c2)ccc1O`, for which the Potency was 6.79 µM (active). On the same count and under the same terms, the figure for `O=C(CCCCCCC(=O)Nc1cccnc1)NO` is 3.72 µM (active). Take `O=C(O)C=Cc1ccc(Cn2ccnc2)cc1`: the “viability, percent of control” value was 125% (inactive). On the same count and under the same terms, the figure for `O=C(C[C@@H]1CC=CCCC(=O)O[C@H](c2ccccc2)CNC1=O)NCc1ccc(Cl)cc1` is 104% (inactive); for `C[C@H]1O[C@H](O[C@H]2[C@H](O)[C@@H](O)[C@@H](O[C@H]3[C@H](O)[C@@H](O)C(O)O[C@H]3CO)O[C@H]2CO)[C@H](O)[C@@H](O)[C@H]1N[C@H]1C=C(CO)[C@@H](O)[C@H](O)[C@@H]1O` (stereo not given in full) it is 109% (inactive). As for `CN[C@H]1[C@@H](O)[C@@H]2O[C@@H]3O[C@H](C)CC(=O)[C@]3(O)O[C@@H]2[C@@H](NC)[C@H]1O`, the Potency was 1.18 µM (active). As to `OCc1ccccc1O[C@@H]1O[C@H](CO)[C@H](O)[C@H](O)[C@H]1O`, the “viability, percent of control” value is 88.7% (inactive).

On to `O=C(NNC(=O)c1ccc(CNS(=O)(=O)c2ccc(F)c(Cl)c2)cc1)c1ccccc1`, for which the “viability, percent of control” value was 113% (inactive). As to `CC[C@@]1([C@@H]2O[C@@H]([C@H]3O[C@@](O)(CO)[C@H](C)C[C@H]3C)C[C@H]2C)CC[C@H]([C@]2(C)CC[C@]3(C[C@H](O)[C@@H](C)[C@@H]([C@@H](C)[C@@H](OC)[C@H](C)C(=O)O)O3)O2)O1`, the Potency is 0.724 µM (active).

These data come from PubChem BioAssay (NCATS).
